Most compounds without a hit are left out; they make up all but 4.1% or so of the library.
NSD2 HMT inh: NSD2 histone methyltransferase inhibitors, primary screen, biochemical, AlphaScreen, single concentration, set 2; NSD2 peptide methylation, 120 min; Histone-lysine N-methyltransferase NSD2 (Homo sapiens), O96028; inhibition, % at 12.5 µM; hit rate 0.54% among 310,000; in the data active = inhibition above about 50%
HIV Env fusion: inhibitors of HIV-1 Env-driven cell-cell fusion, primary screen, HeLa-JRFL effector, CEM21 target cells, luciferase; AID 651610, 2012; hit rate 1.1% among 360,000; inhibition, % at 12.3 µM;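 active = mean replicate inhibition score of at least 50 and every replicate individually at or above 50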;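 note: 0% = plate neutral controls and 100% = maraviroc near 300 nM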
F508del corr: F508del CFTR correction, initial screen, CFBE line, single point; activity (quench increase), % at 7.58 µM; AID 720511, 2013; CFBE cells, YFP halide quenching; stimulated with forskolin plus potentiator P3; % fluorescence drop versus neutral controls; hit rate 0.36% among 350,000;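 active = mean added fluorescence quench of at least 8% versus neutral control, with both replicates also reaching 8%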;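 note: cells transiently co-express mutant CFTR-F508del with the halide-sensitive YFP; corrector assay measuring rescue of mutant channel to the surface after 24 h compound exposure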
CASP6 VEID inh: human caspase-6 inhibitors, primary screen, biochemical, VEID-R110 fluorescence, single point, set 2. P55212. purified caspase-6, Z-VEID-R110 cleavage fluorescence. inhibition, % at 12.5 µM. hit rate 0.53% among 350,000;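 active = mean inhibition across replicates at least about 35%, with every replicate also reaching that limit, limit read from the data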;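 note: 0% = median of neutral control wells and 100% = no fluorescence left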
Target sequence (P55212 24-179 limits assumed): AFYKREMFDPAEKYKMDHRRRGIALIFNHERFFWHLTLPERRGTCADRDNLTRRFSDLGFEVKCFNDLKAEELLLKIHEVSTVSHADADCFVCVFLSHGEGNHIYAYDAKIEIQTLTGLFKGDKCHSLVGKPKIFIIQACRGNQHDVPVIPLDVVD
Target sequence (P55212 194-293 limits assumed): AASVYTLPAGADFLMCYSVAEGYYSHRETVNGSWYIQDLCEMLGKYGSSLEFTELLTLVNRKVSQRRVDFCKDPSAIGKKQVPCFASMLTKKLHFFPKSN
ALR inh: inhibitors of human ALR sulfhydryl oxidase, primary screen, biochemical, H2O2 detection, HRP-luminol luminescence, single point | FAD-linked sulfhydryl oxidase ALR (Homo sapiens), P55789 | purified ALR, DTT oxidation | inhibition, % (no concentration beside the values) | hit rate 3.8% among 290,000 | AID 485317, 2010;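 active = mean replicate inhibition above about 79%, with every replicate also reaching it, limit read from the data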
PglD DTNB: C. jejuni PglD acetyltransferase inhibitors, primary screen, biochemical, DTNB colorimetric, single point | UDP-N-acetylbacillosamine N-acetyltransferase PglD (Campylobacter jejuni) | purified PglD enzyme, DTNB colorimetric CoA detection | inhibition, % at 12.5 µM | hit rate 0.098% among 360,000 | AID 602405, 2012; in the data active = inhibition above about 16%, passing the limit was not always enough
The depositor's hits bear a star; x = not tested or not shown; [ ] = remark or other dose.

SMILES | NSD2 HMT inh | HIV Env fusion | F508del corr | CASP6 VEID inh | ALR inh | PglD DTNB
COc1ccc(NC(=O)CCC(=O)c2cccs2)cc1Cl | -7 | 1 | 0 | -2 | -3 | -1
Cc1ccc(C2(C)NC(=O)N(CC(=O)Nc3ccc(N4CCOCC4)cc3N3CCOCC3)C2=O)cc1 (stereo unspecified) | x | -2 | 0 | 0 | 22 | 3
CC(=O)c1c(C)[nH]c(C(=O)NCCc2ccccc2)c1C | 1 | x | x | x | 100* | 7
CCOc1ccc(C(=O)Nc2cccc(C(=O)Nc3cc(C)ccn3)c2)cc1 | -1 | x | x | x | x | x
O=S(=O)(c1cccc(-c2csc(-c3cccnc3)n2)c1)N1CCCCC1 | 5 | 33 | x | x | 98* | 5
CCN(c1ccccc1)c1cc2ccccc2c(=O)[nH]1 | 41 | 4 | 1 | 65* | 45 | -3
CC(C)C#Cc1cnc2c(c1)C(=O)N([C@@H](C)CO)C[C@H](C)[C@H](CN(C)Cc1ccccn1)O2 | x | -1[16.7 µM] | 1 | 3 | x | -2
N#CCC(=O)Nc1ccc(C(=O)OCC(=O)Nc2ccccc2-c2ccccc2)cc1 | -2 | 0 | -1 | 0 | 98* | x
CC1CCN(S(=O)(=O)c2ccc(Oc3ccc([N+](=O)[O-])cc3)cc2)CC1 | 4 | 72* | x | x | -7 | x
CCCC(=O)Nc1cc(S(=O)(=O)N(CC)CC)ccc1Cl | -2 | 6 | x | 2 | 98* | x
Nc1nc(OCC2CCCCC2)c2[nH]cnc2n1 | x | -174 | -6 | -1 | 97* | 3
COc1ccc(C#Cc2ccc([C@H]3[C@H]4CN(C(=O)c5ccncc5)CCCCN4[C@H]3CO)cc2)cc1 | x | x | 9.3* | -1 | x | 2
COC(=O)c1ccc(/C=C2\N=C(SC)SC2=O)cc1 | -1 | -30 | x | x | 99* | x
C=CCc1cc(/C=C2/NC(=O)N(CC(=O)OC)C2=O)cc(OC)c1O | 0 | -3 | 0 | 1 | 98* | 3
Cc1noc(C)c1S(=O)(=O)Nc1ccc2c(c1)CC(=O)N([C@H](C)CO)C[C@@H](C)[C@@H](CN(C)S(C)(=O)=O)O2 | x | -23[16.7 µM] | -1 | x | x | 0
O=C(NCC[C@H]1CC[C@@H](NC(=O)C2CC2)[C@@H](CO)O1)c1cnccn1 | x | 10[16.7 µM] | -1 | 2 | x | 1
Cc1noc(C(=O)N2CCN(c3ccccc3)CC2)c1Cl | x | -19 | 2 | -1 | 96* | -6
O=C(CSc1nc(=O)n(CCCN2CCOCC2)c2c1CCCC2)Nc1cccc(Cl)c1 | 4 | -34 | 3 | 0 | 99* | x
COC(=O)[C@H](CC(C)C)N(Cc1ccccc1)S(=O)(=O)N(Cc1ccc(OC)cc1)[C@@H](CC(C)C)C(=O)OC | x | 75* | 1 | x | 2 | -8
C[C@@H]1CN([C@@H](C)CO)C(=O)c2cc(NS(=O)(=O)c3cn(C)cn3)ccc2O[C@@H](C)CCCCO[C@@H]1CN(C)Cc1ccc(C(F)(F)F)cc1 | x | -9[16.7 µM] | 1 | -13 | x | 1
CN(C)CCn1c2ccccc2c2nc3ccc([N+](=O)[O-])cc3cc21 | 1 | 37 | 13* | 3 | -7 | 1
CC(C)n1c(NCc2cc(Cl)ccc2O)nc2ccccc21 | x | -16 | 1 | 0 | 68 | 2
CNC(=S)N/N=C/c1ccc(N(C)C)cc1 | -1 | -45 | 0 | 0 | 99* | x
Cc1csc(NC(=O)CSc2sc3c(O)cc(=O)[nH]c3c2C#N)n1 | 41 | 1 | 1 | 79* | 99* | -1
C[C@H]1CCCCO[C@@H](CN(C)C(=O)C2CCCCC2)[C@@H](C)CN([C@@H](C)CO)C(=O)c2cc(NC(=O)Cc3ccccc3)ccc2O1 | x | -40[16.7 µM] | -4 | 3 | x | 0
COc1cc(/C=C2\S/C(=N/S(=O)(=O)c3ccccc3)NC2=O)c([N+](=O)[O-])cc1OC | 19 | -33 | x | x | 35 | -2
O=C(O)CSCC(=O)N(Cc1ccccc1)c1nc(-c2ccccc2)c(-c2ccccc2)s1 | 2 | 8 | -2 | 37* | 18 | -1
CC=Cc1ccc2n(c1=O)C[C@@H]1[C@@H](CO)[C@H](C(=O)NCC3CCCCC3)N(C(=O)CC)[C@H]21 (mixture of isomers) | x | x | 0 | x | x | -2

Screens: PubChem, Broad Institute
